From PubChem BioAssay AID1159580 (chemical genetic matrix, 2015)
In all, about 5,500 compounds went through this assay and about 2,000 (36%) were called active. About 18% were inconclusive and are not listed. No stated cut-off is given here; in the data, active means normalized growth mostly below about 0.91 (no sharp cut-off); inconclusive means no clear call, values can overlap the other calls; inactive means mostly above about 0.92. Some of the results follow.

Experiment: chemical genetic growth profiling, strain panel (AID 1159580);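 further: tested at 20 µM; growth read once vehicle control cultures reached saturation at 30 °C; 1 = growth at the plate median or of vehicle wells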
Conditions: growth OD

Measured: normalized growth

OCc1ccccc1O
inactive: S. cerevisiae deletion strains, locus YKL068W, stronger effect = lower value 0.994 | S. cerevisiae deletion strains, locus YKL085W, strain MDH1 (second series), stronger effect = lower value 0.992 | S. cerevisiae deletion strains, locus YKL085W, strain MDH1, stronger effect = lower value 0.992 | S. cerevisiae deletion strains, locus YKL160W, strain elf1, stronger effect = lower value 1.04 | S. cerevisiae deletion strains, locus YKL190W, strain CNB1, stronger effect = lower value 1.01 | S. cerevisiae deletion strains, locus YKR001C, strain vps1, stronger effect = lower value 0.989 | S. cerevisiae deletion strains, locus YKR026C, strain gcn3, stronger effect = lower value 1.02 | S. cerevisiae deletion strains, locus YKR091W, strain srl3, stronger effect = lower value 1.01 | S. cerevisiae deletion strains, locus YLL001W, strain dnm1, stronger effect = lower value 1.01 | S. cerevisiae deletion strains, locus YLL026W, stronger effect = lower value 1 | S. cerevisiae deletion strains, locus YLL041C, strain sdh2, stronger effect = lower value 1.01 | S. cerevisiae deletion strains, locus YLR027C, strain aat2, stronger effect = lower value 1.02 | S. cerevisiae deletion strains, locus YLR039C, strain RIC1, stronger effect = lower value 0.988 | S. cerevisiae deletion strains, locus YLR058C, strain SHM2, stronger effect = lower value 1.02 | S. cerevisiae deletion strains, locus YLR102C, strain apc9, stronger effect = lower value 0.981 | S. cerevisiae deletion strains, locus YLR113W, strain HOG1, stronger effect = lower value 1.03 | S. cerevisiae deletion strains, locus YLR221C, strain rsa3, stronger effect = lower value 1.02 | S. cerevisiae deletion strains, locus YLR258W, strain gsy2, stronger effect = lower value 1.02 | S. cerevisiae deletion strains, locus YLR262C, strain YPT6 (second series), stronger effect = lower value 1.06 | S. cerevisiae deletion strains, locus YLR262C, strain YPT6, stronger effect = lower value 1.04 | S. cerevisiae deletion strains, locus YLR268W, strain sec22, stronger effect = lower value 0.969 | S. cerevisiae deletion strains, locus YLR320W, strain mms22, stronger effect = lower value 1.02 | S. cerevisiae deletion strains, locus YLR330W, strain CHS5, stronger effect = lower value 1.01 | S. cerevisiae deletion strains, locus YLR342W, strain FKS1 (second series), stronger effect = lower value 1.01 | S. cerevisiae deletion strains, locus YLR342W, strain FKS1, stronger effect = lower value 1.03 | S. cerevisiae deletion strains, locus YLR357W, strain rsc2, stronger effect = lower value 1.08 | S. cerevisiae deletion strains, locus YLR370C, strain arc18, stronger effect = lower value 1.01 | S. cerevisiae deletion strains, locus YLR371W, strain rom2, stronger effect = lower value 0.989 | S. cerevisiae deletion strains, locus YLR384C, strain iki3, stronger effect = lower value 1.01 | S. cerevisiae deletion strains, locus YLR418C, strain cdc73, stronger effect = lower value 0.962 | S. cerevisiae deletion strains, locus YML016C, strain PPZ1, stronger effect = lower value 1.02 | S. cerevisiae deletion strains, locus YML032C, strain rad52, stronger effect = lower value 0.979 | S. cerevisiae deletion strains, locus YML120C, strain ndi1, stronger effect = lower value 1.01 | S. cerevisiae deletion strains, locus YML124C, strain tub3, stronger effect = lower value 0.997 | S. cerevisiae deletion strains, locus YMR058W, strain fet3, stronger effect = lower value 1.02 | S. cerevisiae deletion strains, locus YMR078C, strain ctf18, stronger effect = lower value 0.993 | S. cerevisiae deletion strains, locus YMR125W, strain sto1, stronger effect = lower value 1.01 | S. cerevisiae deletion strains, locus YMR129W, stronger effect = lower value 1.03 | S. cerevisiae deletion strains, locus YMR205C, strain PFK2, stronger effect = lower value 1.03 | S. cerevisiae deletion strains, locus YMR223W, strain ubp8, stronger effect = lower value 0.994 | S. cerevisiae deletion strains, locus YMR231W, strain pep5, stronger effect = lower value 1.01 | S. cerevisiae deletion strains, locus YMR263W, strain SAP30, stronger effect = lower value 1.02 | S. cerevisiae deletion strains, locus YMR307W, strain GAS1, stronger effect = lower value 1.01 | S. cerevisiae deletion strains, locus YNL067W, strain RPL9B, stronger effect = lower value 1.01 | S. cerevisiae deletion strains, locus YNL071W, strain lat1, stronger effect = lower value 1.04 | S. cerevisiae deletion strains, locus YNL128W, strain TEP1, stronger effect = lower value 1.02 | S. cerevisiae deletion strains, locus YNL153C, strain GIM3, stronger effect = lower value 1.01 | S. cerevisiae deletion strains, locus YNL183C, strain NPR1, stronger effect = lower value 1 | S. cerevisiae deletion strains, locus YNL209W, strain ssb2, stronger effect = lower value 1.02 | S. cerevisiae deletion strains, locus YNL233W, strain BNI4, stronger effect = lower value 1.01 | S. cerevisiae deletion strains, locus YNL248C, strain rpa49, stronger effect = lower value 1.04 | S. cerevisiae deletion strains, locus YNL250W, strain rad50, stronger effect = lower value 0.986 | S. cerevisiae deletion strains, locus YNL271C, strain bni1, stronger effect = lower value 0.98 | S. cerevisiae deletion strains, locus YNL298W, strain CLA4, stronger effect = lower value 0.981 | S. cerevisiae deletion strains, locus YNL307C, strain MCK1, stronger effect = lower value 0.989 | S. cerevisiae deletion strains, locus YNL322C, strain KRE1 (second series), stronger effect = lower value 1.03 | S. cerevisiae deletion strains, locus YNL322C, strain KRE1, stronger effect = lower value 1.01 | S. cerevisiae deletion strains, locus YNR049C, strain mso1, stronger effect = lower value 1.02 | S. cerevisiae deletion strains, locus YNR052C, strain pop2, stronger effect = lower value 0.989 | S. cerevisiae deletion strains, locus YOL006C, strain TOP1, stronger effect = lower value 1.06 | S. cerevisiae deletion strains, locus YOL012C, strain htz1 0.829 | S. cerevisiae deletion strains, locus YOL147C, strain pex11, stronger effect = lower value 0.985 | S. cerevisiae deletion strains, locus YOR001W, strain rrp6, stronger effect = lower value 1.03 | S. cerevisiae deletion strains, locus YOR061W, strain CKA2, stronger effect = lower value 1.02 | S. cerevisiae deletion strains, locus YOR069W, strain VPS5, stronger effect = lower value 1.01 | S. cerevisiae deletion strains, locus YOR070C, strain gyp1, stronger effect = lower value 1.03 | S. cerevisiae deletion strains, locus YOR080W, strain dia2, stronger effect = lower value 1.02 | S. cerevisiae deletion strains, locus YOR083W, strain WHI5, stronger effect = lower value 1.02 | S. cerevisiae deletion strains, locus YOR106W, strain vam3, stronger effect = lower value 1.01 | S. cerevisiae deletion strains, locus YOR136W, strain idh2, stronger effect = lower value 0.992 | S. cerevisiae deletion strains, locus YOR144C, strain elg1, stronger effect = lower value 0.991 | S. cerevisiae deletion strains, locus YOR184W, strain ser1, stronger effect = lower value 0.984 | S. cerevisiae deletion strains, locus YOR231W, strain MKK1, stronger effect = lower value 1.03 | S. cerevisiae deletion strains, locus YOR265W, strain rbl2, stronger effect = lower value 1 | S. cerevisiae deletion strains, locus YOR270C, strain vph1, stronger effect = lower value 1.03 | S. cerevisiae deletion strains, locus YOR290C, strain snf2, stronger effect = lower value 1.01 | S. cerevisiae deletion strains, locus YOR316C, strain cot1, stronger effect = lower value 0.996 | S. cerevisiae deletion strains, locus YPL051W, strain arl3, stronger effect = lower value 1.03 | S. cerevisiae deletion strains, locus YPL078C, strain atp4, stronger effect = lower value 1.02 | S. cerevisiae deletion strains, locus YPL106C, strain sse1, stronger effect = lower value 1.07 | S. cerevisiae deletion strains, locus YPL240C, strain hsp82, stronger effect = lower value 1.01 | S. cerevisiae deletion strains, locus YPL241C, strain CIN2, stronger effect = lower value 1.01 | S. cerevisiae deletion strains, locus YPL256C, strain CLN2, stronger effect = lower value 1.07 | S. cerevisiae deletion strains, locus YPR119W, strain clb2, stronger effect = lower value 0.986 | S. cerevisiae deletion strains, locus YPR141C, strain kar3, stronger effect = lower value 0.992 | S. cerevisiae deletion strains, locus YPR163C, strain tif3, stronger effect = lower value 0.994 | S. cerevisiae deletion strains, locus YPR167C, strain met16, stronger effect = lower value 0.989 | S. cerevisiae deletion strains, strain wtn01, stronger effect = lower value 0.973 | S. cerevisiae strains, strain wild type, stronger effect = lower value 1.01
